High-throughput results as filed in PubChem BioAssay.
Hits are enriched below; roughly 17% of the tested compounds scored in any of these assays.
TDP1 cell noCPT: qHTS for Inhibitors of human tyrosyl-DNA phosphodiesterase 1 (TDP1): qHTS in cells in absence of CPT | DT40 Tdp1-/- hTDP1 cells, no CPT, ATP luminescence, 48 h | Potency, µM (series often up to 46.2 µM), for inactives: at the top dose activity change, negative = growth inhibition, actives largely listed as inhibitors | 420,000 tested, 15% active | AID 686978, 2013; further: on the % scale 0 is the no-effect control and ±100 the full control effect; nearly all actives have a fitted effect of over 55% in size
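Camptothecin absent (DMSO only). Human TDP1-complemented DT40 knockout cells, 400 cells/well, 37 °C for minimum 48 hr; ATP measured via CellTiter-Glo, 30 min dark incubation, luminescence.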
DT40 TDP1 CPT: growth inhibition of DT40 Tdp1-/-;hTDP1 cells with camptothecin (screen for TDP1 inhibitors) | chicken DT40 Tdp1-/-;hTDP1 cells + 20 nM CPT, ATP luminescence, 48 h | Potency, µM (highest dose often 46.2 µM), without a hit: at the highest dose activity change, negative = growth inhibition, most hits filed as inhibitors | 420,000 tested, 12% active; further: on the % scale 0 is the no-effect control and ±100 the full control effect; nearly all actives have a fitted effect of over 55% in size
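Chicken DT40 Tdp1-/- cells complemented with human TDP1, 400 cells/well, exposed to compounds plus 20 nM camptothecin for at least 48 h at 37 C; viability read as ATP content by CellTiter-Glo luminescence.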
TDP1 block: TDP1 (human) enzyme inhibition; Q9NUW8; recombinant TDP1, AlphaScreen DNA substrate cleavage; 350,000 tested, 0.28% active; Potency, µM (highest dose often 130 µM), for inactives: top-dose activity change, negative = inhibition, usual class: inhibitors; further: on the % scale 0 is the no-effect control and ±100 the full control effect; nearly all actives have a fitted effect of over 40% in size
Target sequence (Q9NUW8 whole entry, looked up): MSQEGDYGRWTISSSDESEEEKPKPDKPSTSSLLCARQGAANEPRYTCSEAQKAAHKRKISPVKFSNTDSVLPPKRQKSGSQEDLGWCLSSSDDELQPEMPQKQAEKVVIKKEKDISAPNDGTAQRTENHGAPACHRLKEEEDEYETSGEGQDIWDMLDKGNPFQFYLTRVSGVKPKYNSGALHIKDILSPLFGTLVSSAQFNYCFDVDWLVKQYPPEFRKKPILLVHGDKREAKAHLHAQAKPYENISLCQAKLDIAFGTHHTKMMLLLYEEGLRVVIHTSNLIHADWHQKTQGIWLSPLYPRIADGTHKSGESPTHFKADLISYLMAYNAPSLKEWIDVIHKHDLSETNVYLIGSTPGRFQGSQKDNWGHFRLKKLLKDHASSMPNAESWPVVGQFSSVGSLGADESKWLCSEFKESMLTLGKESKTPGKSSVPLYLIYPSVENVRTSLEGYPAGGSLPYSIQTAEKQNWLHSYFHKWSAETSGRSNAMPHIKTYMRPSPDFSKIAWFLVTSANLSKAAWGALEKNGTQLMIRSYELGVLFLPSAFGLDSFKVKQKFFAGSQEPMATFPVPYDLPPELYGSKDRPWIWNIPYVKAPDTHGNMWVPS
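Steps: enzyme plus compound, 15 min RT; add biotin/phosphotyrosine-FITC oligonucleotide (15 nM final), react 5 min; add donor/acceptor beads (10 ug/ml final), 10 min; read AlphaScreen. Tdp1 at 1 nM final.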
ClpP mod: qHTS Assay for Activators of ClpP | ATP-dependent Clp protease proteolytic subunit (Bacillus subtilis (strain 168)), P80244 | purified B. subtilis ClpP, FRET peptide cleavage, 20 min | Potency, µM (titrated, usually from 57.5 µM), for the others: at the highest dose activity change, negative = active | 340,000 tested, 1.9% active; active means well fitted falling curve with a large enough effect; inconclusive means small, poorly fitted or top-dose-only effect; inactive means no such curve, though single readings can be large or run the other way; further: the source files actives as falling curves though it sought activators and does not explain the sign; nearly all actives have a fitted effect of over 65% in size
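ClpP 10 microg/mL final, pH 8 Tris/KCl buffer with BSA, glycerol, Tween-20; compound pinned in; FRET-FV substrate; RT 20 min; Ex320/Em430; ΔFRET vs ADEP 5.8 microM, DMSO, no enzyme.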
Numbers without * were called inactive; [ ] = remark or other dose. Unless noted, the call rests on the fitted dose curve; in most records, active means well fitted curve in the direction sought with a large enough effect; inconclusive means small, poorly fitted or top-dose-only effect, or another doubt; inactive means no such curve, though single readings can be large; an effect the other way counts as inactive or inconclusive. Potency means the concentration at half of the fitted maximal effect.

Cc1ccc(C)c(OCc2nc3ccc(S(=O)(=O)Nc4c(C)n(C)n(-c5ccccc5)c4=O)cc3[nH]2)c1 was read as TDP1 cell noCPT inconclusive, DT40 TDP1 CPT -2.3% and TDP1 block 2.7%.
Screening CCOC(=O)c1cc(S(=O)(=O)N2CCN(C3CCCCC3)CC2)cn1C returned TDP1 cell noCPT 0.4%, DT40 TDP1 CPT -9.8%, TDP1 block 2.2% and ClpP mod 0.8%.
For O=C(Nc1cccc(Cl)c1)c1ccc(F)c(S(=O)(=O)NCc2ccc3c(c2)OCO3)c1 the results were TDP1 cell noCPT 25.9µM*, DT40 TDP1 CPT -21.9%, TDP1 block 2.6% and ClpP mod -0.4%.
COc1ccc(-c2sc(Nc3ccccc3)n[n+]2-c2ccc(F)cc2)cc1Br was read as TDP1 cell noCPT 18.4µM*, DT40 TDP1 CPT 5.8µM* and ClpP mod -4.8%.
`COc1cc(CN(C(=O)c2oc3ccccc3c2C)C2CCS(=O)(=O)C2)cc(OC)c1OC` (stereo not given) gave TDP1 cell noCPT inconclusive, DT40 TDP1 CPT inconclusive, TDP1 block 0.0% and ClpP mod 0.0%.
`COC(=O)[C@]12CCCCC=C1N(Cc1ccc(Cl)cc1Cl)C(=O)[C@H](CC(=O)NCc1ccc(C)o1)C2` gave TDP1 cell noCPT 16.4µM*, DT40 TDP1 CPT inconclusive and ClpP mod -1.5%.
Screening Cc1ccc(N=C2NC(=O)/C(=C\c3ccc(C)s3)S2)cc1 returned TDP1 cell noCPT inconclusive, DT40 TDP1 CPT -16.3% and TDP1 block 6.0%.
For COc1ccc(OC)c(NC(=O)c2cccc(NC(=O)c3ccco3)c2)c1 the results were TDP1 cell noCPT inconclusive, DT40 TDP1 CPT inconclusive and ClpP mod 1.1%.
CCOC(=O)/C(=N\Nc1cc(Cl)ccc1Cl)N1CCN(CC)CC1 was read as TDP1 cell noCPT inconclusive, DT40 TDP1 CPT 20.6µM*, TDP1 block 4.2% and ClpP mod 0.1%.
CC/C=C\C/C=C\C/C=C\C/C=C\C/C=C\C/C=C\CCC(=O)NCCCC(=O)O was read as TDP1 block 6.9%.
COc1ccc2c(c1OC)C(=O)N1c3ccccc3C(=O)OC21 (stereo not given) was read as TDP1 cell noCPT 3.2%[9.04 µM], DT40 TDP1 CPT -3.7%[9.04 µM] and TDP1 block 3.1%.
`CC(C)Nc1cc(N2CCCC2)ccc1[N+](=O)[O-]` gave TDP1 cell noCPT -15.8%, DT40 TDP1 CPT inconclusive, TDP1 block -7.7% and ClpP mod 1.0%.
CN(C)S(=O)(=O)c1ccc(C(=O)Nc2cc(S(=O)(=O)Nc3ccccc3Cl)ccc2N2CCCCC2)cc1 was read as TDP1 cell noCPT 16.4µM*, DT40 TDP1 CPT 8.2µM*, TDP1 block 0.0% and ClpP mod -15.9%.
For O=[N+]([O-])c1ccc(C(O)C[n+]2ccccc2)cc1 (stereo not given) the results were TDP1 cell noCPT 9.4%, DT40 TDP1 CPT -3.6% and ClpP mod -2.5%.
Screening CC(C)c1ccc(NC(=O)Nc2nc(C(C)N)cs2)cc1 (stereo not given) returned TDP1 cell noCPT 14.6µM*, DT40 TDP1 CPT 14.6µM* and ClpP mod 1.5%.
Screening CCc1nc2c(OCc3ccc(Cl)cc3)cccn2c1N(C)C(=O)c1ccc2c(c1)OCO2 returned TDP1 cell noCPT inconclusive, DT40 TDP1 CPT inconclusive and ClpP mod -0.9%.
`COc1ccc(OCCn2c(CCNC(=O)C3CCCCC3)nc3ccccc32)cc1` gave TDP1 cell noCPT 12.6µM*, DT40 TDP1 CPT inconclusive, TDP1 block 0.0% and ClpP mod -0.9%.
For CCO/C(C)=N/Oc1cncnc1 the results were TDP1 cell noCPT -0.6%, DT40 TDP1 CPT -13.8% and ClpP mod -0.6%.
CCC1OC2(C)OC(=N)C1(C#N)C(C#N)(C#N)C2c1ccccc1 (stereo not given) was read as TDP1 cell noCPT inconclusive, DT40 TDP1 CPT inconclusive, TDP1 block 2.7% and ClpP mod 22.4µM*.
CC(C)(C)c1ccc(OCCC(=O)OCC(=O)NC(=O)NC2CCCC2)cc1 was read as TDP1 cell noCPT 18.4µM* and DT40 TDP1 CPT 18.4µM*.
CC(NC(=O)c1cccc(Nc2nc3ccccc3n3nnnc23)c1)c1ccccc1 (stereo not given) was read as TDP1 cell noCPT 7.31µM*, DT40 TDP1 CPT 9.2µM*, TDP1 block 6.2% and ClpP mod 4.4%.
Screening CNc1cc(OC)c(C(=O)N[C@H]2CCN(Cc3ccccc3)[C@H]2C)cc1Cl returned TDP1 cell noCPT 11.9µM* and DT40 TDP1 CPT 10.6µM*.
COC(=O)CCCn1cc(CN(C)C2CN(Cc3cn(CCCC(=O)OC)nn3)S(=O)(=O)C2)nn1 (stereo not given) was read as TDP1 cell noCPT -14.8%, DT40 TDP1 CPT -15.3% and ClpP mod -0.4%.
`COc1ccc(CN(C(=O)/C=C/C(=O)c2ccc(OC)cc2O)C(C(=O)NC2CCCCC2)c2ccncc2)cc1` (stereo not given) gave TDP1 cell noCPT inconclusive, DT40 TDP1 CPT inconclusive, TDP1 block 2.3% and ClpP mod 0.6%.
Screening CCOCc1c(C(=O)NCC(c2ccco2)N2CCCC2)oc2ccccc12 (stereo not given) returned TDP1 cell noCPT inconclusive, DT40 TDP1 CPT 23.1µM*, TDP1 block 0.8% and ClpP mod -3.7%.
Screening CN(c1ccc(C(=O)NC2CCCC2)cc1)S(=O)(=O)c1ccccc1 returned TDP1 cell noCPT inconclusive, DT40 TDP1 CPT -22.9% and TDP1 block -4.7%.
For COc1cc(C(=O)/C=C/c2cccnc2)c([N+](=O)[O-])cc1OC the results were TDP1 cell noCPT 5.8µM*, DT40 TDP1 CPT 5.17µM*, TDP1 block 1.0% and ClpP mod 0.2%.
COC(=O)[C@@]12C[C@@H](CC(=O)NCc3cccc4ccccc34)C(=O)N(Cc3cccc4ccccc34)C1=CCC(C)(C)C2 was read as TDP1 cell noCPT inconclusive, DT40 TDP1 CPT 18.4µM* and ClpP mod 0.4%.
`CCCCN(c1ccccc1)S(=O)(=O)c1cc2c3c(c1)C(C)C(=O)N3CCC2` (stereo not given) gave TDP1 cell noCPT 29.1µM*, DT40 TDP1 CPT 10.3µM*, TDP1 block -7.8% and ClpP mod 0.7%.
COc1cccc(/C=N/NC(=S)NCCc2ccccc2)c1 was read as TDP1 cell noCPT inconclusive, DT40 TDP1 CPT inconclusive and TDP1 block 4.8%.
For O=C1C2C3c4ccccc4C(c4ccccc43)C2C(=O)N1Cc1cccnc1 (stereo not given) the results were TDP1 cell noCPT 18.4µM*, DT40 TDP1 CPT inconclusive, TDP1 block 1.9% and ClpP mod -1.5%.
CCOc1ccccc1N1CC(c2nc3ccccc3n2CCOc2ccccc2OC)CC1=O (stereo not given) was read as TDP1 cell noCPT inconclusive, DT40 TDP1 CPT inconclusive, TDP1 block 2.5% and ClpP mod -7.7%.
Screening COc1ccc(OC)c(-c2ccc(C(=O)O)o2)c1 returned TDP1 block 5.1%[234 µM].
